From the supplement of paper PMC11732987, “Enantioselective OTUD7B fragment discovery through chemoproteomics screening and high-throughput optimisation” (Communications Chemistry, 2025)

Columns and labels:
Assay in all cases: log2 ratio of Biotin-Ahx-Ub-VS probe labelling (fragment/DMSO); higher = less target engagement (more negative = stronger competition), active = hit call of the paper (q ≤ 0.05, log2 ratio ≤ -1)
Conditions in all cases: compound concentration: 200 uM; treatment time: 3 h
[1] = target: T1, USP19 (UniProt O94966)
T1 sequence (whole entry): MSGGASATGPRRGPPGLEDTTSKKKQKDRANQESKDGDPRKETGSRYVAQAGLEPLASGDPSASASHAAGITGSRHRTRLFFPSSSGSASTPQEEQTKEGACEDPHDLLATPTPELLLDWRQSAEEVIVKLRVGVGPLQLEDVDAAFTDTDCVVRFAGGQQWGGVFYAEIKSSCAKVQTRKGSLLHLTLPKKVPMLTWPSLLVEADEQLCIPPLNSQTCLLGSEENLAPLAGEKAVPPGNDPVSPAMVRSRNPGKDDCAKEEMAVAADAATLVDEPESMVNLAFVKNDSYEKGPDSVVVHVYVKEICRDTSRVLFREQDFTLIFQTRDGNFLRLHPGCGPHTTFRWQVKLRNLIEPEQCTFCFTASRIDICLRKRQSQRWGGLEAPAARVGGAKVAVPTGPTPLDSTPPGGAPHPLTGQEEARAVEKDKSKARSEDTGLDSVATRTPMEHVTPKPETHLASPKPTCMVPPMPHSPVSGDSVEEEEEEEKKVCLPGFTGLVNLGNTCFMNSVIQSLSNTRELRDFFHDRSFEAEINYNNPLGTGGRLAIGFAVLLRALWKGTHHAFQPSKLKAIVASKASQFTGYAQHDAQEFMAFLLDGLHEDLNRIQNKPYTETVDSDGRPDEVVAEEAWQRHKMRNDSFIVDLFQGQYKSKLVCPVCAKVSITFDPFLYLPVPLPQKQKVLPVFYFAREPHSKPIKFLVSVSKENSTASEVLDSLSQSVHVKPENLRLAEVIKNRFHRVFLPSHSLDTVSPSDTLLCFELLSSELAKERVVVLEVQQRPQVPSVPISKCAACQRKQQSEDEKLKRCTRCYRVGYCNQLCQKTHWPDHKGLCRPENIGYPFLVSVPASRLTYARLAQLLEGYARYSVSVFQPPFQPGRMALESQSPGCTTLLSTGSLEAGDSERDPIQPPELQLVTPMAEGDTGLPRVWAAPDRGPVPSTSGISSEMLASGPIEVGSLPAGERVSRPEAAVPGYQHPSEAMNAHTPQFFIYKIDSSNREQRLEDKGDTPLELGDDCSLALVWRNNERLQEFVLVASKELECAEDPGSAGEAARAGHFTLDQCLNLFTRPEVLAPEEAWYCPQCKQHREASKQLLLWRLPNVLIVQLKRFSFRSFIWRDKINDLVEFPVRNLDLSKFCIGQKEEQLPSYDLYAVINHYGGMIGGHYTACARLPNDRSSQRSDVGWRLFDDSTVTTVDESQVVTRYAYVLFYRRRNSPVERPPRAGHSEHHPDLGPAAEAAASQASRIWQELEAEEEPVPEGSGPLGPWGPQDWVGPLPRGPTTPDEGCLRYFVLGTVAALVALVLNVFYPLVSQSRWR
Outline: (§1)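 HEK293T lysate (495 µg per sample, in Tris/CHAPS/IGEPAL buffer with protease inhibitors) was exposed in triplicate for 3 h to fragment at 200 µM or to vehicle, then to Biotin-Ahx-Ub-VS at 0.5 µM final for 1 h. Labelled DUBs were enriched on NeutrAvidin, digested with LysC and trypsin, and analysed by diaPASEF LC-MS/MS. Spectronaut label-free quantities were normalised to the global median, and values are average log2 ratios of fragment over vehicle from an unpaired t-test. Only proteins with ≥2 unique peptides were used.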

[2] = target: T2, USP22 (UniProt Q9UPT9)
T2 sequence (whole entry): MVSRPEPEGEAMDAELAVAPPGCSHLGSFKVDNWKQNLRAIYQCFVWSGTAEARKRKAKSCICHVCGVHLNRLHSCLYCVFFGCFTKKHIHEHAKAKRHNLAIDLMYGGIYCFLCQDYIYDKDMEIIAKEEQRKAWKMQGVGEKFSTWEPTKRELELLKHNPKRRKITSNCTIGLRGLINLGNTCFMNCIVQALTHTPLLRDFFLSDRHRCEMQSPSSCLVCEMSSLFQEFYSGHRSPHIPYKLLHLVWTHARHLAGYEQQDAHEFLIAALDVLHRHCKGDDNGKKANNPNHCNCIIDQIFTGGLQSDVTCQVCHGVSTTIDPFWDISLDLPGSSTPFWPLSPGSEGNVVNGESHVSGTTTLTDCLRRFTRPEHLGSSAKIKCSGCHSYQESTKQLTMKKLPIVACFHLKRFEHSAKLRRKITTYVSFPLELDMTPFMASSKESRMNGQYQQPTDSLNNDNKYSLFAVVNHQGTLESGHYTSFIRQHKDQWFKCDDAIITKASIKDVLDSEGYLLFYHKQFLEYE
Outline: as §1

[3] = target: USP24 (UniProt Q9UPU5)
Sequence of USP24 (Q9UPU5 whole entry): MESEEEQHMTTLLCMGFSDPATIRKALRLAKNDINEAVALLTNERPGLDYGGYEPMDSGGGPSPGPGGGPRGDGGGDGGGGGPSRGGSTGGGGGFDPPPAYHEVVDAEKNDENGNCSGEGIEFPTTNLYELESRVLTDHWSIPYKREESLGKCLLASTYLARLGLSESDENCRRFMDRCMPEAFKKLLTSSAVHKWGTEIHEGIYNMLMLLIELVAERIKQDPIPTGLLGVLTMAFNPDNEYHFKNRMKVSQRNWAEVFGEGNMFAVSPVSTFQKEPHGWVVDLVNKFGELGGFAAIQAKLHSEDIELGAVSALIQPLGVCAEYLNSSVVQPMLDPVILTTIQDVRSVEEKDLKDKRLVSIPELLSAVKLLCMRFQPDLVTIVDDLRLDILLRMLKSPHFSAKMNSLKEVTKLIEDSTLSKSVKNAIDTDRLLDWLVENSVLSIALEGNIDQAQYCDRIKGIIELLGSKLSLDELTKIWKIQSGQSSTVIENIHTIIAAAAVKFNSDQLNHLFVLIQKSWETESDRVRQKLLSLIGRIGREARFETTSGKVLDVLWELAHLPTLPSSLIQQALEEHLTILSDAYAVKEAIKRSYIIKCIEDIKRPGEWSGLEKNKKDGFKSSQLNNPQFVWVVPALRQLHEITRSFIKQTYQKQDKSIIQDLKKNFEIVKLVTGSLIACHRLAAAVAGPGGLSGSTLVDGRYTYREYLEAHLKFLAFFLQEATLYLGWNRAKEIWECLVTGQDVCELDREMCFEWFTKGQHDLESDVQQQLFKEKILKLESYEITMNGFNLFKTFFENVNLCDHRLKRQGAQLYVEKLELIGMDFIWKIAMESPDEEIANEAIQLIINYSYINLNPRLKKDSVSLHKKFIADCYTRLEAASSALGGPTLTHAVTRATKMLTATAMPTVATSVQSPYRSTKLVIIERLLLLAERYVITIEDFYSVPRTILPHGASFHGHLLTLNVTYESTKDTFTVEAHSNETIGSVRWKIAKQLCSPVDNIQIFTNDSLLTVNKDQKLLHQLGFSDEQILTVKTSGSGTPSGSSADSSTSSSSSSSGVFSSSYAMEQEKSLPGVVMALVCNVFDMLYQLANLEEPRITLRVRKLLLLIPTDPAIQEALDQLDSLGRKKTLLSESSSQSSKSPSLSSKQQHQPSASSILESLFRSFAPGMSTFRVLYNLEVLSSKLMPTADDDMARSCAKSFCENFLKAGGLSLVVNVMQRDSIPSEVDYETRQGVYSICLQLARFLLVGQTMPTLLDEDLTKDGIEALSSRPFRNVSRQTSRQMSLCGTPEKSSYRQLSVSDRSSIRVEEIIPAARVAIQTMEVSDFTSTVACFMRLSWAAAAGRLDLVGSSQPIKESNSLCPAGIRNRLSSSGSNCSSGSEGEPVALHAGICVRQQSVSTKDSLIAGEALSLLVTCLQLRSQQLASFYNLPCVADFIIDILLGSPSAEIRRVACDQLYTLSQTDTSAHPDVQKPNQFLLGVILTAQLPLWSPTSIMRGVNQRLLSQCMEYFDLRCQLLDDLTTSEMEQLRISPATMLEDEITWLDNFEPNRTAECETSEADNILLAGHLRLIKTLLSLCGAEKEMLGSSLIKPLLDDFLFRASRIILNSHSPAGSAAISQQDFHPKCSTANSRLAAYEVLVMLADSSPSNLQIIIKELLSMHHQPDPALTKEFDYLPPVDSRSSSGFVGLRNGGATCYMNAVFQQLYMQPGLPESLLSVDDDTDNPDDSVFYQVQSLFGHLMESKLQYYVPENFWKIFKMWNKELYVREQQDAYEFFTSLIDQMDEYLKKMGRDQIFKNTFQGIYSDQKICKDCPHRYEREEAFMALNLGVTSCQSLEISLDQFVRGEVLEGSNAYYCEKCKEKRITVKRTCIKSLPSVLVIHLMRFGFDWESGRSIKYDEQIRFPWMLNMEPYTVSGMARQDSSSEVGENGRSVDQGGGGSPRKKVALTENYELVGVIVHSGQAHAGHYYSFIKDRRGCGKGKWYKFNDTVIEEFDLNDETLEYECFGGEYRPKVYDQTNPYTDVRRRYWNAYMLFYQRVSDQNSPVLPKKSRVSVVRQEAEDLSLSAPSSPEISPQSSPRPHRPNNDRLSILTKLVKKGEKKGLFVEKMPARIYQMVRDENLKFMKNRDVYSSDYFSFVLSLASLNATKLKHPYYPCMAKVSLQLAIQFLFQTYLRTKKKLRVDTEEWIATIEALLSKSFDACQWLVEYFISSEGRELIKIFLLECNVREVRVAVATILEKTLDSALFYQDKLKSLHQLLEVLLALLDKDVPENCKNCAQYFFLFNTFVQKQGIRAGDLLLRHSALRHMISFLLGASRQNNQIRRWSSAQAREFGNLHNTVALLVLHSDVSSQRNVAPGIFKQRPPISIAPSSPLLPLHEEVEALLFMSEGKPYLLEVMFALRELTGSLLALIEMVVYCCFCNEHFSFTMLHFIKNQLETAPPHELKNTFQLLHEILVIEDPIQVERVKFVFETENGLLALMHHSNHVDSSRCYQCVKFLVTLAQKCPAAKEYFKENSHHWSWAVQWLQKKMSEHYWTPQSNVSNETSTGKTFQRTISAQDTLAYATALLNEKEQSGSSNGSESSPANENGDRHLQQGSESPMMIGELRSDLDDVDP
Outline: as §1

[4] = target: T3, USP25 (UniProt Q9UHP3)
T3 sequence (whole entry): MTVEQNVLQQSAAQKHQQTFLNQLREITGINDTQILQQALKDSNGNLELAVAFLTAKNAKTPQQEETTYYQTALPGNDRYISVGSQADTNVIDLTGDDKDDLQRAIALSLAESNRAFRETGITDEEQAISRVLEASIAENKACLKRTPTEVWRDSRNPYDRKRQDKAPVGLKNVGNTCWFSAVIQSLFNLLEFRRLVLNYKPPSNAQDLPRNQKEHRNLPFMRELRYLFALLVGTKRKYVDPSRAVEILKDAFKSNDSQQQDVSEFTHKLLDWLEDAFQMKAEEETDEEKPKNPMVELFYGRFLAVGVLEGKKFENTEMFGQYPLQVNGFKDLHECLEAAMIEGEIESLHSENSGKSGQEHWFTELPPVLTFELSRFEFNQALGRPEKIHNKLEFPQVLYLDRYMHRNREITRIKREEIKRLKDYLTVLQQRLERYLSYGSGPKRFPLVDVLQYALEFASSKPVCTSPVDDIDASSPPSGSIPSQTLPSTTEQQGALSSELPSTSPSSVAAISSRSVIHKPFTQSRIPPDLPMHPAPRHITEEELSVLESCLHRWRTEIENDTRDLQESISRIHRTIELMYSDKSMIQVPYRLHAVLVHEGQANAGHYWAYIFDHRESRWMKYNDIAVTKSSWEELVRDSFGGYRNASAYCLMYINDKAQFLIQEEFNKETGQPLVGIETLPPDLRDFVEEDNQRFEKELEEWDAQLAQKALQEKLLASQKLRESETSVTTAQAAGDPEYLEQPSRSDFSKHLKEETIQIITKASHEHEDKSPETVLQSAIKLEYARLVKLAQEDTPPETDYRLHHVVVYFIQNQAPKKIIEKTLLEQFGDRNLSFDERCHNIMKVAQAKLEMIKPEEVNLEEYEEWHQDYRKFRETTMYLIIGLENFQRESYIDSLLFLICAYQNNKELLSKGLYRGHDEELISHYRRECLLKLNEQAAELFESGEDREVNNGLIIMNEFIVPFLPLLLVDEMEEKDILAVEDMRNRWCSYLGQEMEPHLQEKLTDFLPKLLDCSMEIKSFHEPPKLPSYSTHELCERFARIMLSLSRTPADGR
Outline: as §1

[5] = target: T4, USP28 (UniProt Q96RU2)
T4 sequence (whole entry): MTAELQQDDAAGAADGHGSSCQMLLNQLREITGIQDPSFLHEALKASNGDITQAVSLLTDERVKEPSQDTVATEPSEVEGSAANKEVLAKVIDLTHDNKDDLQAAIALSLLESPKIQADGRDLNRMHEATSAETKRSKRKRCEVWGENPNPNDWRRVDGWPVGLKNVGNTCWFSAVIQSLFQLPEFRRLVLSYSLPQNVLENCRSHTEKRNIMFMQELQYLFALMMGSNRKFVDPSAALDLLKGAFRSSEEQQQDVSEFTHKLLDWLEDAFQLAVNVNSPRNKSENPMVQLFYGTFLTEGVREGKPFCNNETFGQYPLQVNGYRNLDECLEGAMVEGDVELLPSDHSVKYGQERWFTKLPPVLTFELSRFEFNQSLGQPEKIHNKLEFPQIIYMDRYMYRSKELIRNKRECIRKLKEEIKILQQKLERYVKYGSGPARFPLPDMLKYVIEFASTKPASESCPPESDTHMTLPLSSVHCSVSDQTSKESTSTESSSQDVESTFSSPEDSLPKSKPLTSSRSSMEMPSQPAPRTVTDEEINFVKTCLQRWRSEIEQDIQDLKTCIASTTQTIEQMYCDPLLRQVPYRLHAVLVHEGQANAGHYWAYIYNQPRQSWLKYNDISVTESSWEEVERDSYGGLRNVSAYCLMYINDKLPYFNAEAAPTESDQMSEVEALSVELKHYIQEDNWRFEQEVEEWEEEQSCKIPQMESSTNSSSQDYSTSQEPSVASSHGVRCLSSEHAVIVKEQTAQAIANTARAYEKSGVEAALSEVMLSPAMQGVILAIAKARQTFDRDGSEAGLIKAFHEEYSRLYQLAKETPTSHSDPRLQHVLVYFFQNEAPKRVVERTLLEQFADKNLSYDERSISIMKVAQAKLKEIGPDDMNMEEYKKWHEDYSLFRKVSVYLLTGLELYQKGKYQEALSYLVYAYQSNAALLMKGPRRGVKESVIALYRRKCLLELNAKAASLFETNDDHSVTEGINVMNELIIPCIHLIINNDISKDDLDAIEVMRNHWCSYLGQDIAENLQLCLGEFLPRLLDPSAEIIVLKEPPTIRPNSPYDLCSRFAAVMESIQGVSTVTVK
Outline: as §1

Measured: log2 ratio of Biotin-Ahx-Ub-VS probe labelling

CN(CCc1ncc(Br)cn1)C(=O)CCl.Cl
inactive: [1] -0.155 | [2] -0.0976 | [3] -0.487 | [4] -0.445 | [5] -0.622
